Bioassay records from PubChem.
This is a sample that favours compounds with a hit; in the whole collection about 5.4% have one here.
aDG glyco act = increases alpha dystroglycan glycosylation. Pro5-aDG cells, alpha-DG glycosylation AlphaScreen (IIH6); 0% Pro5, 100% B10-LARGE cell signal. activation, % at 10 µM. hit rate 0.22% among 360,000. AID 624168;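 active means activation of at least 8% versus controls, or a plate z-score of at least 8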;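 further: Pro5 are CHO cells carrying HIG-tagged alpha-DG that lacks glycosylation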
A3A deaminase = inhibitors of human APOBEC3A DNA deaminase; P31941; recombinant A3A, FAM/TAMRA ssDNA deamination fluorescence; inhibition, % at 20 µM; hit rate 0.41% among 330,000;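 active means at least 40% inhibition at 20 µM here, with at most 30% in a related deaminase screen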;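 further: plate controls were A3A with DMSO for no effect and wells lacking A3A enzyme for full effect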
Target sequence (P31941 whole entry, looked up): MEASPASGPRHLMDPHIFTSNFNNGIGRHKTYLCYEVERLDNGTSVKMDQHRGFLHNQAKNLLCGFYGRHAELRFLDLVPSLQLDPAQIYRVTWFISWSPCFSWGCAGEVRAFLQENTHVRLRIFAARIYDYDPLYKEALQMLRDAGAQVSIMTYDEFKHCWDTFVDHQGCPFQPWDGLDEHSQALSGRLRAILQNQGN
rCAG RNA binder = molecules binding r(CAG) RNA repeats | r(CAG) RNA repeat, TO-PRO-1 dye displacement fluorescence | inhibition, % at 3 µM | hit rate 1.3% among 370,000;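 active means inhibition above the plate cutoff, the mean of all test compounds on that plate plus 3 SD, cut at about 35% in these data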;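 further: 0% = DMSO alone and 100% = 100 µM mitoxantrone as full dye displacement; higher means more dye released from RNA so lower well fluorescence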
PHOSPHO1 inh = PHOSPHO1 (human) inhibition; hit rate 1.1% among 290,000; recombinant PHOSPHO1, absorbance phosphatase assay; inhibition, % at 13.3 µM; in the data active means inhibition above about 60%
APOBEC3G inh = inhibitors of human APOBEC3G DNA deaminase. Q9HC16. recombinant A3G, ssDNA deamination FAM/TAMRA fluorescence. inhibition, % at 20 µM. hit rate 0.28% among 330,000. AID 493012;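 active means inhibition of at least 40% at 20 µM, with no more than 30% in the related APOBEC3A deaminase screen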;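 further: plate controls were DMSO wells with A3G for no effect and wells lacking A3G enzyme for full effect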
Target sequence (Q9HC16 whole entry, looked up): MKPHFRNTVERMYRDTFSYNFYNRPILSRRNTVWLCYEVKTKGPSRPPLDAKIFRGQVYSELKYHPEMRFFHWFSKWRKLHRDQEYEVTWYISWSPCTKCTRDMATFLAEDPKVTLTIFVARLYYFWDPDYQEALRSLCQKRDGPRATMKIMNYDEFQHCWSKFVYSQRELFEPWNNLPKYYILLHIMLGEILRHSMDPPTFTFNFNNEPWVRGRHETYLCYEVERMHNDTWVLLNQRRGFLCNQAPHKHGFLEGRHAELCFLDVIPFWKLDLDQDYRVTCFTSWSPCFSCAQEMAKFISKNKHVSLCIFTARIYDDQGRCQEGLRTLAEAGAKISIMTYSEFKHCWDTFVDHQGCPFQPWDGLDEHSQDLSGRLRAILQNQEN
ALR inh = blocks human ALR sulfhydryl oxidase activity; purified ALR, DTT oxidation, H2O2 HRP-luminol luminescence; inhibition, % (test concentration not listed); hit rate 3.8% among 290,000;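 active means mean replicate inhibition above about 79%, with every replicate also reaching it, limit read from the data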
A3G conf = confirmation of human APOBEC3G DNA deaminase inhibitors; shares compounds with APOBEC3G inh; recombinant A3G ssDNA deaminase, UDG/FAM-TAMRA fluorescence; inhibition, % at 20 µM; hit rate 72% among 890;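 active means inhibition reaching a set limit in any replicate at 20 µM, the limit being 80% of the first screen's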
UDG A3G counter = inhibits E. coli UDG, flagging false APOBEC3G inhibitors; shares compounds with APOBEC3G inh; UDG counterscreen, FAM/TAMRA oligo fluorescence; inhibition, % at 20 µM; 710 tested, under 10 active; AID 504715;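 active means compounds giving 40% or more inhibition at 20 µM in any one of the three replicates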;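 further: plate controls were DMSO wells with UDG and oligo for no effect and DMSO wells lacking both for full effect; inhibitors lower the FAM signal released by uracil excision and alkaline cleavage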
An asterisk follows results filed as active; ? = inconclusive; / = no result shown.

SMILES | aDG glyco act | A3A deaminase | rCAG RNA binder | PHOSPHO1 inh | APOBEC3G inh | ALR inh | A3G conf | UDG A3G counter
COc1ccc(CC(=S)N2CCOCC2)cc1 | 0.2 | 2.3 | -0.5 | 72.8* | 44.7* | -3.2 | 41.5* | -2.4
CCc1ccc(-n2c(C)n[nH]c2=S)cc1 | 0.0 | -5.6 | -1.0 | 24.1 | 56.4* | / | 61.3* | 2.1
CCc1ccc(NC(=O)CSc2nc(=O)n(CCCN(C)C)c3c2CCC3)cc1 | 0.1 | -0.8 | -1.9 | / | 65.0* | 96.8* | -7.1 | 1.2
COc1ccc(C[N+]2=C(N)NC3=C(C)Cn4c(=O)n(-c5ccccc5)c(=O)n4C3C2)c(OC)c1 (configuration not stated) | / | / | 16.8 | / | / | / | / | /
CC(C)(C)NC(=S)Nc1ccc(Br)cc1 | 0.3 | -1.4 | -2.2 | 15.0 | -4.9 | 3.4 | / | /
c1ccc(CCc2nn3c(Cn4cnc5ccccc54)nnc3s2)cc1 | 1.4 | 0.3 | 2.7 | 69.3* | 49.0* | -6.6 | 20.8* | -5.7
COC(=O)Nc1ccc(S(=O)(=O)N2CCCCC2C(=O)NCc2ccco2)cc1 (configuration not stated) | -0.2 | 0.6 | -3.9 | -7.4 | 63.2* | -11.0 | 1.9 | /
CCOC(=O)Cn1cc(CN2C(C(=O)OC)CN(Cc3ccc(C)cc3)CCS2(=O)=O)nn1 (configuration not stated) | / | / | 0.5 | / | / | / | / | /
O=C1C(=O)N(CCO)C(c2ccc(Br)cc2)/C1=C(\O)c1ccccc1 (configuration not stated) | 0.0 | -6.8 | 5.2 | 18.9 | 44.8* | -1.9 | -59.2 | -1.6
CC1CCCCC1N(C(=O)c1cc(C2CC2)on1)C1CCCCCC1 (configuration not stated) | / | / | 0.5 | / | / | / | / | /
CC(c1ccccc1)n1c(Cn2ncc3ccccc3c2=O)n[nH]c1=S (configuration not stated) | 0.0 | -5.4 | 0.6 | -54.5 | 29.8 | 39.7 | / | /
Cc1ccc(S(=O)(=O)NC(=O)C2(C)CCN2C(=O)CC2CCCC2)nc1 (configuration not stated) | -0.3 | / | 2.0 | / | / | / | / | /
CC(=O)c1cc(-c2ccccc2)n(CC(=O)NCc2ccc(Cl)cc2)c1C | / | / | 8.4 | / | / | / | / | /
COC(=O)C[C@@H]1CC[C@H]2[C@@H](COc3ccc(NC(=O)Nc4ccccc4C)cc3C(=O)N2C)O1 | / | / | 4.0 | / | / | / | / | /
O=C(c1ccccc1)c1cccn1CC(=O)N1CCN(C2CCCCC2)CC1 | -0.2 | -1.5 | -4.1 | 44.8 | -0.1 | -10.0 | / | /
CCOC(=O)c1cccc(NC(=O)CN(C)S(=O)(=O)c2ccc(Cl)s2)c1 | / | / | 1.6 | / | / | / | / | /
COc1c2c(cc3c1c(=O)c1ccccc1n3C)OCO2 | / | / | 0.7 | / | / | / | / | /
CC(/C=N/n1c(-c2cc(C)[nH]n2)n[nH]c1=S)=C\c1ccco1 | 0.0 | 5.5 | 4.2 | 35.8 | 60.8* | 97.6* | 72.8* | 2.5
S=c1nc(-c2ccco2)[nH][nH]1 | 2.3 | -1.5 | -0.1 | 97.6* | 80.6* | 98.7* | 93.8* | -3.7
COc1cc(N2CCCC2)c(OC)cc1/C=c1/sc2nc3ccccc3n2c1=O | / | / | / | 20.5 | / | / | / | /
S=c1[nH]nc(-c2ccncc2)n1/N=C/C=C/c1ccccc1 | 0.1 | -4.6 | 7.0 | 92.7* | 63.4* | 92.4* | 90.2* | -4.4
COC(=O)c1ccc(/C=N/Nc2nc(-c3ccc(C)cc3)cs2)cc1 | -0.1 | 0.7 | / | 0.8 | 44.6* | / | -4.1 | /
O=c1c2c([N+](=O)[O-])cc([N+](=O)[O-])cc2sn1Cc1ccccc1 | -0.2 | -0.4 | 3.4 | -11.5 | 70.4* | 12.7 | 76.3* | -0.6
O=S1(=O)c2c(NCc3ccco3)cccc2Oc2ccccc2CN1Cc1cn(Cc2ccc(C(F)(F)F)cc2)nn1 | / | / | 11.7 | / | / | / | / | /
Cc1cc(-c2n[nH]c(=S)n2/N=C/c2ccc(C)s2)n[nH]1 | -0.2 | 5.2 | 2.3 | 48.6 | 54.9* | 18.7 | 72.2* | -3.2
SMILES | aDG glyco act | A3A deaminase | rCAG RNA binder | PHOSPHO1 inh | APOBEC3G inh | ALR inh | A3G conf | UDG A3G counter
CCOCC(=O)Nc1nnc(COc2ccc(Cl)cc2)s1 | 0.0 | 2.2 | -1.3 | 95.3* | 41.1* | -8.0 | 20.4* | -2.8
CC(=O)c1ccc(NC(=O)C[n+]2ccc(N(C)C)cc2)cc1 | -0.1 | -4.7 | 6.0 | 39.0 | -2.9 | -16.3 | / | /
CCn1cnc2cc(NCc3cccs3)ccc21 | 0.0 | -2.4 | -2.3 | 43.7 | -4.5 | ? | / | /
C/C(CC(=O)Nc1ccc(N(C)C)cc1)=N\NC(=O)c1ccc(Cl)cc1Cl | 0.0 | -10.7 | 1.8 | 3.1 | -6.2 | 61.4 | / | /
COc1ccccc1NS(=O)(=O)c1cc(NC(=O)c2cccs2)ccc1N1CCCC1 | 0.5 | 3.0 | 15.4 | 64.1* | 40.2* | -4.6 | 62.9* | -1.9
S=c1nc[nH]c2c1[nH]c1ccccc12 | -0.1 | -4.3 | 2.5 | 55.4 | 47.8* | 97.9* | 71.3* | -1.0
CN(C)S(=O)(=O)c1ccc2c(c1)c(=O)c(C(=O)NCCCN1CCCCCC1)cn2C | 0.1 | 4.5 | 6.1 | -3.4 | 51.6* | -17.2 | 4.6 | /
CC(C)Cn1c(-c2ccc(F)cc2)n[nH]c1=S | 0.0 | -6.9 | 1.8 | 45.1 | 40.8* | 57.1 | 81.7* | -6.4
O=S(=O)(Nc1ccc(Cl)cc1)c1ccc(N2CCOCC2)c(NC(=S)NC2CC2)c1 | 1.3 | 1.0 | 4.5 | -6.7 | 46.0* | -3.8 | 31.7* | 2.0
O=C(CSc1ccccc1)Nc1nnc(COc2ccc(Cl)cc2)s1 | -0.1 | 6.7 | 4.9 | 77.6* | 43.6* | 15.3 | 58.1* | -5.6
Cc1nn(-c2ccccc2)c(C)c1/C=N/n1c(-c2ccncc2)n[nH]c1=S | 0.1 | -4.0 | 0.8 | 17.9 | 41.7* | / | 76.6* | 0.9
COc1ccc(CN(C)C(=O)[C@@H](Cc2ccccc2)NC(=O)[C@H]2O[C@@H](n3ccc(N)nc3=O)[C@H](O)[C@@H]2O)cc1OC | / | / | 2.1 | / | / | / | / | /
Cc1cccc(-c2n[nH]c(=S)n2/N=C/c2ccco2)c1 | 0.0 | -6.8 | 1.0 | -1.2 | 47.0* | 57.8 | 79.1* | 3.1
CC(C)Cn1c(-c2ccccc2F)n[nH]c1=S | -0.2 | -4.6 | -0.8 | -17.2 | 41.1* | 5.1 | 82.0* | 0.3
Cc1cccc(NCc2ccc(O)c3ncccc23)c1C | 0.3 | -4.8 | 3.1 | 48.8 | 0.6 | -18.1 | / | /
Cc1ccc(/C=N/n2c(-c3ccco3)n[nH]c2=S)s1 | 0.0 | -6.0 | 3.7 | 46.5 | 40.7* | 11.3 | 74.8* | 0.8
Clc1ccc(N/N=C/c2cccnc2)cc1 | -0.1 | -0.6 | 2.4 | -18.4 | 40.0* | 99.0* | -0.5 | 1.4
COC(=O)[C@H](CCSC)NC(=O)c1cc2c(cn1)[nH]c1ccccc12 | -0.1 | 16.5 | 3.6 | -130.5 | 57.0* | / | 56.0* | -1.4
Cc1ccc(-c2n[nH]c(=S)n2/N=C\c2ccco2)cc1 | 0.5 | -3.4 | 3.3 | 24.3 | 42.4* | 55.4 | 75.6* | 5.6
CCCCCCCCN1C(=O)[C@@H](CC(=O)N2CCSCC2)C[C@@]2(C(=O)OC)C1=C[C@H](C(C)(C)C)O[C@@H]2C | / | / | 1.8 | / | / | / | / | /
O=S(=O)(Nc1cccc2ccccc12)c1ccccc1F | -0.1 | 0.0 | 6.6 | 23.7 | -6.4 | 21.1 | / | /
CN(Cc1ccccc1)S(=O)(=O)c1cccc(C(=O)OCc2ccc(C(F)(F)F)cc2)c1 | / | / | 1.8 | / | / | / | / | /
